90 compounds from PubChem BioAssay AID652257 (The Scripps Research Institute Molecular Screening Center, 2013) can be followed below.

Where “and” joins values, the source holds several entries; their conditions need not be identical. Equal entries are not always repeated. Screen size: about 370,000 compounds; about 4,800 (1.3%) were called active. This is one part of a sample in which actives are shown more often than they occur. A number with no mark means an inactive call.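 How the source made its calls: active means inhibition above about 21% made by adding two undisclosed values (limit read from the data); inactive means the rest.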

The target of the experiment is Protein arginine N-methyltransferase 1 (Homo sapiens) (UniProt Q99873). In words: PRMT1 methyltransferase inhibitors, primary screen, biochemical, fluorescence polarization (AID 652257). The settings on record: recombinant PRMT1, activity-based probe fluorescence polarization; at 2.79 µM; hits give high values.
Chain of Protein arginine N-methyltransferase 1 (Homo sapiens) (Q99873 whole entry, looked up): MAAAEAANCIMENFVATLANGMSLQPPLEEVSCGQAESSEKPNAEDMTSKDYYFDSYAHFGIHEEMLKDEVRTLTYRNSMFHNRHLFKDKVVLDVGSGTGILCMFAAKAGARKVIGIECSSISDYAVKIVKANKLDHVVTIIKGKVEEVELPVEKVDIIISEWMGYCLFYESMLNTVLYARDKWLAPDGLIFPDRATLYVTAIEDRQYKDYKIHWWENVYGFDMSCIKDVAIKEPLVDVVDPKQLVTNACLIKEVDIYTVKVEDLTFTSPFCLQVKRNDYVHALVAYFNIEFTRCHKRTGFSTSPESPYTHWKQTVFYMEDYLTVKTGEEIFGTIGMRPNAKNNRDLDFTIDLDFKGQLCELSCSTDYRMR
In the case of `Cc1cc(NC(=O)CSCC(=O)NC(C)c2ccccc2)no1` (stereo not given), the inhibition (commonly the change of the read-out against control, counted positive when it falls) was -1.57%.

`c1csc(-c2nnc(SCc3nc4ccccc4[nH]3)o2)c1`: the inhibition is -6.14%.

Regarding `Cc1ccc(S(=O)(=O)CCC(=O)OCC(=O)N(C)C2CCS(=O)(=O)C2)cc1` (stereo not given), the inhibition was 1.31%.

For the compound `O=C(c1ccncc1)N1CC[C@H]2[C@H](CCCN2Cc2ccc(F)cc2)C1`, the inhibition is 0.01%.

Consider `Cc1cccc(C)c1NC(=O)N1CC(C)OC(C)C1` (stereo not given), for which the inhibition is 1.08%.

Regarding `CC[C@@H](CCC(=O)N(c1ccccc1)c1ccccc1)C1CC1`, the inhibition was -2.74%.

Take `Cc1cc(C)c2nc(-c3ccco3)cc(C(=O)O)c2c1`: the inhibition was 36.4% (active).

For the compound `CC(=O)N1CCCN(C2=Nc3ccccc3Sc3ccccc32)CC1`, the inhibition is -2.73%.

For the compound `COc1ccccc1C(=O)NC1CCCCN(C(C)C)C1=O` (stereo not given), the inhibition is 2.65%.

`CC(=O)N1CC[n+]2c(-c3ccc([N+](=O)[O-])cc3)csc21`: the inhibition was 52.3% (active).

Regarding `O=C(NC(=S)Nc1ncccn1)c1ccccc1Br`, the inhibition is 21.4% (active).

`CCOC(=O)C1(Cc2ccc(Cl)cc2)CCN(C(=O)C2=NNC(=O)CC2)CC1`: the inhibition was 3.16%.

Take `CCOC(=O)c1cnc(SCC(=O)Nc2ccccc2C(=O)OC)nc1N`: the inhibition was -1.74%.

Take `COc1ccc(N(C)C(=O)C2CCN(S(=O)(=O)c3cccc4nsnc34)CC2)cc1`: the inhibition is -1.3%.

With `CCO/C([O-])=N/c1c[n+](N2CCOCC2)no1`, the inhibition was -1.72% and 4.84%.

As for `CN1C[C@]2(C=C3CCCCC3n3c(=O)n(-c4ccccc4)c(=O)n32)N=C1NC(=O)c1ccccc1` (stereo not given in full), the inhibition is 1.11%.

On to `COc1cccc(NC(=O)COC(=O)/C=C/c2ccco2)c1`, for which the inhibition is 34.6% (active).

For the compound `Clc1cccc(-c2nc3nc4ccccc4nc3n2Cc2ccco2)c1`, the inhibition was 34.2% (active).

For `CC1CCc2c(nc3ncnn3c2Nc2ccc(OC(F)(F)F)cc2)C1` (stereo not given), the inhibition is 0.92%.

As for `N#Cc1ccc(OC[C@@H](O)CN2CCC(C(O)(c3ccccc3)c3ccccc3)CC2)c(F)c1`, the inhibition was -0.03%.

Take `Cc1ccc(-n2c(N)c(C(=O)N3CCOCC3)sc2=S)c(C)c1`: the inhibition is 2.33%.

As for `COC(=O)[C@]12C[C@H](CC(=O)NCc3ccccc3)C(=O)N(CCc3ccc(OC)c(OC)c3)C1=C[C@H](C(C)(C)C)O[C@@H]2C`, the inhibition was -1.11%.

On to `CC(CCN1CCC(C(O)(c2ccccc2)c2ccccc2)CC1)Oc1ccc(Cl)cc1` (stereo not given), for which the inhibition was 0.54%.

For `COc1cccc(N2CCN(CC(=O)N(C)Cc3ccc(F)cc3)CC2)c1`, the inhibition was 0.17%.

Turning to `CC(C)=C1C2CCC1C1C(=O)N(NC(=O)c3ccco3)C(=O)C21` (stereo not given), the inhibition was -2.54%.

On to `O=S1(=O)c2c(NCc3ccco3)cccc2Oc2ccccc2CN1Cc1cn(Cc2cccc(C(F)(F)F)c2)nn1`, for which the inhibition is 0.88%.

In the case of `COC(=O)C[n+]1cccc2ccccc21`, the inhibition was 38.1% (active).

`CCNC(=O)COc1cc(C)c(Br)c(C)c1`: the inhibition was -2.57%.

`O=C(CCCCCN1C(=O)C2C3C=CC(C3)C2C1=O)Nc1ccccc1` (stereo not given): the inhibition was -2.78%.

Consider `COC(=O)[C@]12C[C@H](CC(=O)NCC34CC5CC(CC(C5)C3)C4)C(=O)N(Cc3ccc(Cl)cc3Cl)C1=C[C@H](COCc1ccccc1)O[C@@H]2C`, for which the inhibition was 2.58%.

Take `S=c1[nH]nc(-c2ccccc2)n1/N=C/c1c[nH]c2ccccc12`: the inhibition was 25.5% (active).

Regarding `Cc1c(NS(=O)(=O)c2cc(C(=O)NCCc3ccc(F)cc3)cc(Cl)c2Cl)c(=O)n(-c2ccccc2)n1C`, the inhibition was -3.45%.

In the case of `O=C1Nc2ccccc2OC1CC(=O)N1CCCCCCC1` (stereo not given), the inhibition was 1.11%.

`Cc1cccc(NC(=O)COC(=O)CCc2ccccc2)c1C`: the inhibition was -1.61%.

With `CCOc1ccc(Oc2c(Cl)cnn(-c3ccc(C)cc3)c2=O)cc1`, the inhibition was -1.68%.

Regarding `COc1ccc(C2NC(=O)C(=O)/C2=C(\O)c2ccc(Cl)cc2)cc1OC` (stereo not given), the inhibition was 1.92%.

On to `Cc1nnc(SCC2=C(C(=O)O)N3C(=O)C(NC(=O)Cn4nc(C)c(Cl)c4C)C3SC2)s1` (stereo not given), for which the inhibition was 34.1% (active).

With `Cc1cc(=O)cc(C)[nH]1`, the inhibition is -3.92%.

As to `CN(C(N)=NC(=O)/C=C/c1ccccc1)C(C#Cc1ccccc1)Cc1ccccc1` (stereo not given), the inhibition is -2.71%.

Regarding `C[C@@H](NC(=O)c1ccccc1OCC(=O)Nc1ccc(I)cc1)C(=O)N(C)Cc1ccccc1`, the inhibition is -0.05%.

Consider `C[C@@H]1COc2cccc(N3CCCC3)c2S(=O)(=O)N1C`, for which the inhibition is 10.8%.

For the compound `O=C1CCC2(CCC(c3ccc(Cl)cc3)CC2)N1CCO` (stereo not given), the inhibition was -4.08%.

Turning to `CC(=O)Nc1ccc(N2C(=O)CC(Sc3nccc(C)n3)C2=O)cc1` (stereo not given), the inhibition was 15.5%.

`CN(C(=O)COC(=O)c1cc(-c2ccco2)nc2ccccc12)C1CCS(=O)(=O)C1` (stereo not given): the inhibition was 21.6% (active).

In the case of `COc1ccc(CN2C(=O)N3Cc4cc(OC)ccc4C3CS2(=O)=O)cc1` (stereo not given), the inhibition was 3.9%.

Turning to `CCc1c(O)nc(SCC(=O)Nc2ccccc2)n(C(C)CC)c1=O` (stereo not given), the inhibition is 17%.

For `COc1ccc(CSc2nnc(SCC(=O)Nc3ccccc3C(F)(F)F)s2)cc1`, the inhibition was -1.07%.

As for `CC(=O)NC(CC(=O)Nc1nc(-c2ccccc2)c(C(C)=O)s1)c1ccccc1` (stereo not given), the inhibition was 1.97%.

Take `O=C(Nc1nc2ccc(Cl)cc2s1)c1cc(-c2ccc(Cl)cc2)nc2ccccc12`: the inhibition was 9%.

For `COc1cc(/C=C2/C(=O)NN(c3ccc(F)cc3)C2=O)cc([N+](=O)[O-])c1O`, the inhibition was 22.9% (active).

On to `CCCOc1ccc(Oc2c(Cl)cnn(Cc3cccc4ccccc34)c2=O)cc1`, for which the inhibition is 1.97%.

As to `COc1ccc(OCc2n[nH]c(=S)n2N)cc1`, the inhibition is 4.04%.

For `COC(=O)[C@]12C[C@H](CC(=O)NCc3ccccc3)C(=O)N(CCC3=CCCCC3)C1=C[C@H](C(C)C)O[C@@H]2C1CC1`, the inhibition is -0.96%.

Take `CC1CCN(C(=S)NC(=O)c2ccccc2Br)CC1`: the inhibition was -1.71%.

In the case of `CC1CCN(c2ccc(C(=O)O)cc2NS(=O)(=O)c2ccc(Br)s2)CC1`, the inhibition was -1.42%.

Take `C=CCOC/C=C/C#CCN(CC=C)Cc1ccc(OC)cc1OC`: the inhibition was -0.66%.

For `COc1ccc(C(=O)Nc2c(N)nc(SCC(=O)Nc3ccc(C(C)=O)cc3)[nH]c2=O)cc1`, the inhibition was 0.6%.

Consider `CCOC(=O)CSc1nnc(CNc2ccc(F)cc2)o1`, for which the inhibition is -0.98%.

On to `Cc1cc2c(c(=O)n1C)C(C(C)C)C(C#N)=C(N)O2` (stereo not given), for which the inhibition is 2.55%.

Take `O=C(CSc1nc2ccccc2s1)NN=Cc1ccc(O)cc1O`: the inhibition was -0.64%.

As to `N#CCOc1ccc(C2=NO[C@@H]3[C@@H]4C[C@@H]([C@H]5C(=O)N(c6ccc7c(c6)OCO7)C(=O)[C@@H]45)[C@H]23)cc1`, the inhibition is -0.79%.

For `CN(C)S(=O)(=O)c1ccc(NC(=O)COC(=O)c2n[nH]c3ccccc23)cc1`, the inhibition is -3.56%.

As to `COC(=O)[C@]12C[C@H](CC(=O)NCc3cccc4ccccc34)C(=O)N(CCc3ccc(OC)c(OC)c3)C1=C[C@H](C1CCCC1)O[C@@H]2C`, the inhibition was -7.72%.

In the case of `CN(C(=O)c1cccc([N+](=O)[O-])c1)c1ccccc1C(=O)NCc1ccccc1`, the inhibition was 0.8%.

As to `COC1=C[C@H](C(=O)NCCNC(C)=O)[C@H](C)[C@@H](c2ccccc2)CC1=O`, the inhibition was 0.29%.

As to `NC(=O)c1c(Nc2nc3c(F)cccc3s2)sc2c1CCCC2`, the inhibition was 48.8% (active).

Regarding `O=C(C1CC(=O)N(c2ccc(F)cc2)C1)N1CCN(c2ccccc2)CC1` (stereo not given), the inhibition is -0.62%.

Consider `O=C(CCNC(=O)c1ccccc1)NN=Cc1ccc(Br)o1`, for which the inhibition was 24.6% (active).

With `CCOC(=O)c1c(N)c(C#N)nn1-c1ccccc1C(=O)OC`, the inhibition is 6.05%.

On to `COc1cccc(CSc2nnc(-c3cccnc3)n2Cc2ccccc2)c1`, for which the inhibition was 4.89%.

`CCOc1ccc(N(CC(=O)NCCc2ccc(F)cc2)S(=O)(=O)c2ccccc2)cc1`: the inhibition is 1.75%.

In the case of `CCN(CC)C(=O)CC[C@@H]1CC[C@]2(CCCN(S(=O)(=O)C3CCCCC3)C2)O1`, the inhibition is 8.38%.

Turning to `O=C(Cn1c(N2CCN(C/C=C/c3ccccc3)CC2)nc2ccccc21)c1ccccc1`, the inhibition was 0.25%.

Take `COc1cc(C2C(C#N)=C(C)NC3=C2C(=O)CC(C)(C)C3)ccc1O` (stereo not given): the inhibition is -0.43%.

As to `CCCCCCCCNS(=O)(=O)/C=C/c1cc(C)ccc1CNC(=O)OC(C)(C)C`, the inhibition is -0.82%.

`COc1ccc(Cl)cc1C=CC=Nc1ccc(S(N)(=O)=O)cc1`: the inhibition is -7.11%.

In the case of `COC(=O)/C=C\C(=O)Nc1cccc([N+](=O)[O-])c1`, the inhibition was 91.7% (active).

On to `O=C(Nc1cc(C(F)(F)F)ccc1Cl)c1cc2nc3c(c(C(F)(F)F)n2n1)CCCC3`, for which the inhibition was -0.92%.

Take `CSc1nc(C)cc(SC(C(C)=O)C(=O)Nc2ccccc2)n1` (stereo not given): the inhibition was 73.7% (active).

Turning to `CC(=O)Nc1cc(-c2ccccc2F)cn2c(-c3cccc(C(F)(F)F)c3)cnc12`, the inhibition was 2.67%.

As for `Nc1ccc2nc3c(=O)[nH]c(=S)[nH]c3nc2c1`, the inhibition was 129% (active).

Consider `c1ccc(C2CNCc3c2ccc2ccccc32)cc1` (stereo not given), for which the inhibition is 2.21%.

As to `COC(=O)c1ccc(SCc2ccccc2)nc1`, the inhibition is 1.13%.

For the compound `Cc1cccc2cc3c(N)c(C(=O)N4CCCc5ccccc54)sc3nc12`, the inhibition was 38% (active).

As to `O=C(c1cc(-c2ccco2)nc2ccccc12)N(Cc1nnc(-c2ccc(Cl)cc2)o1)C1CC1`, the inhibition is 22.5% (active).

As for `Cc1cc2nc(-c3ccco3)c(Cc3cccc(F)c3)n2c(C)c1Br`, the inhibition is 36.5% (active).

`Cc1ccc(NC(=O)Nc2cc(C)nn2-c2ccccc2)cc1`: the inhibition is -2.65%.

As to `COc1ccc(N2CCN(CCNS(=O)(=O)c3ccc(Cl)s3)CC2)cc1`, the inhibition is -1.47%.

Consider `Cc1ccc(NC(=O)CCC(=O)c2ccc(Br)cc2)cc1`, for which the inhibition is -1.58%.

In the case of `CC1CCN(C(=S)c2cccc(O)c2)CC1`, the inhibition was 3%.
